This is part of a sample that, as a whole, favours compounds with a hit. Of some 83,000 tested, about 20% had one in any assay.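 A percent growth of 40 corresponds to 60% growth inhibition; 0 means no net growth; -100 means all cells died. Active threshold: below 10.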 Activity calls are given as the source filed them.
How the values were obtained:
Test in all cases: NCI-60 one-dose screen, 48 h (100 = growth as untreated, 0 = no growth, -100 = all killed)
NCI-H23 lung = details: 10 µM unless noted
NCI-H226 lung = details: 10 µM unless noted
DU-145 prostate = details: 10 µM unless noted
MDA-MB-231 breast = details: 10 µM unless noted
SF-268 CNS = details: 10 µM unless noted
M14 melanoma = details: 10 µM unless noted
HCT-15 colon = details: 10 µM
SNB-75 CNS = details: 10 µM unless noted
U251 CNS = details: 10 µM unless noted
PC-3 prostate = details: 10 µM unless noted
UACC-62 melanoma = details: 10 µM unless noted
OVCAR-8 ovarian = details: 10 µM unless noted
OVCAR-5 ovarian = details: 10 µM unless noted
SK-OV-3 ovarian = details: 10 µM unless noted
OVCAR-3 ovarian = details: 10 µM unless noted
NCI/ADR-RES ovarian = details: 10 µM unless noted
MDA-MB-435 melanoma = details: 10 µM unless noted
MCF7 breast = details: 10 µM unless noted
HCT-116 colon = details: 10 µM unless noted
KM12 colon = details: 10 µM unless noted

Measured: growth

O=[N+]([O-])c1ccc(/C=C/C=C/c2ccc(S(=O)(=O)F)cc2)c(Cl)c1
inactive: NCI-H23 lung 96.4% | NCI-H226 lung 99.8% | DU-145 prostate 107% | MDA-MB-231 breast 99.3% | SF-268 CNS 96.1% | M14 melanoma 100% | HCT-15 colon 98% | SNB-75 CNS 71.7% | U251 CNS 96.2% | PC-3 prostate 91.8% | UACC-62 melanoma 94.9% | OVCAR-8 ovarian 99% | OVCAR-5 ovarian 112% | SK-OV-3 ovarian 98% | OVCAR-3 ovarian 109% | NCI/ADR-RES ovarian 104% | MDA-MB-435 melanoma 92.9% | MCF7 breast 102% | HCT-116 colon 106% | KM12 colon 97.1%

c1ccc([As]=[As]c2ccccc2)cc1 (stereo not given)
active: NCI-H23 lung -37.2% | NCI-H226 lung 5.17% | DU-145 prostate -6.06% | MDA-MB-231 breast -60.9% | SF-268 CNS -39.8% | M14 melanoma -30.2% | HCT-15 colon -86.2% | U251 CNS -98.7% | PC-3 prostate -22.9% | UACC-62 melanoma -76.4% | OVCAR-8 ovarian -22.4% | OVCAR-5 ovarian -7.9% | OVCAR-3 ovarian -93% | NCI/ADR-RES ovarian 9.34% | MDA-MB-435 melanoma -37.6% | MCF7 breast -76.2% | HCT-116 colon -99.4% | KM12 colon 9.67%
inactive: SNB-75 CNS 14.3% | SK-OV-3 ovarian 27.5%

CCCCCCCC(=O)OCC/C=C/C1OC1C1OC(=O)/C=C\C=C\c2nc(oc2C)/C=C(/C)CCC2OC2C1OC(=O)NC(C)=O (stereo not given)
active: NCI-H23 lung -59.1% | NCI-H226 lung -37.5% | DU-145 prostate -74.5% | SF-268 CNS 5.33% | M14 melanoma -20.4% | HCT-15 colon -5.6% | SNB-75 CNS -35.8% | U251 CNS -34.3% | PC-3 prostate -3.27% | UACC-62 melanoma -49.6% | OVCAR-8 ovarian -79.1% | OVCAR-5 ovarian -22% | SK-OV-3 ovarian -38.5% | OVCAR-3 ovarian 5.74% | NCI/ADR-RES ovarian -33.8% | MDA-MB-435 melanoma 3.24% | MCF7 breast -39.3% | HCT-116 colon -24.4% | KM12 colon -74%

CC1(C)CC(=O)CC(C)(C)N1N=O
inactive: NCI-H23 lung 102% | NCI-H226 lung 104% | DU-145 prostate 107% | MDA-MB-231 breast 109% | SF-268 CNS 106% | M14 melanoma 102% | HCT-15 colon 98.1% | SNB-75 CNS 78.7% | U251 CNS 118% | UACC-62 melanoma 104% | OVCAR-8 ovarian 102% | OVCAR-5 ovarian 104% | SK-OV-3 ovarian 105% | OVCAR-3 ovarian 101% | NCI/ADR-RES ovarian 100% | MDA-MB-435 melanoma 112% | MCF7 breast 97.9% | HCT-116 colon 96.3% | KM12 colon 99.1%

O=C1NC(=O)C(=Cc2cn(Cc3ccccc3)c3ccccc23)C(=O)N1
inactive: NCI-H23 lung 93.2% | DU-145 prostate 100% | MDA-MB-231 breast 84.9% | SF-268 CNS 90.8% | M14 melanoma 99.5% | HCT-15 colon 93.8% | SNB-75 CNS 77.6% | U251 CNS 84.1% | PC-3 prostate 84.2% | UACC-62 melanoma 40.6% | OVCAR-8 ovarian 81.1% | OVCAR-5 ovarian 18.4% | SK-OV-3 ovarian 53.2% | OVCAR-3 ovarian 72.6% | NCI/ADR-RES ovarian 106% | MDA-MB-435 melanoma 91.4% | MCF7 breast 85.9% | HCT-116 colon 86.1% | KM12 colon 99.5%
active: NCI-H226 lung -68.9%

C[C@@H]1O[C@@H](O[C@H]2CC[C@@]3(C)[C@H](CCC4[C@@H]3C(O)C[C@]3(C)[C@@H](c5ccc(=O)oc5)CC[C@]43O)C2)[C@H](O)[C@H](O)[C@H]1O (stereo not given in full)
active: NCI-H23 lung -78.5% | NCI-H226 lung -84.2% | DU-145 prostate -70.1% | MDA-MB-231 breast -63.7% | SF-268 CNS -63.1% | M14 melanoma -70.7% | HCT-15 colon -74.5% | SNB-75 CNS -88.3% | U251 CNS -97.9% | PC-3 prostate -33.3% | UACC-62 melanoma -89.6% | OVCAR-5 ovarian -92% | SK-OV-3 ovarian -95.6% | OVCAR-3 ovarian -46.7% | NCI/ADR-RES ovarian -66.8% | MDA-MB-435 melanoma -76.2% | MCF7 breast -59.4% | HCT-116 colon -79.9% | KM12 colon -94.2%

COC(=O)C1CC2c3ccccc3C1c1ccccc12 (stereo not given)
inactive: NCI-H23 lung 111% | NCI-H226 lung 92.3% | DU-145 prostate 119% | MDA-MB-231 breast 122% | SF-268 CNS 107% | M14 melanoma 107% | HCT-15 colon 91.2% | SNB-75 CNS 94.5% | U251 CNS 101% | PC-3 prostate 66.4% | UACC-62 melanoma 103% | OVCAR-8 ovarian 101% | OVCAR-5 ovarian 104% | SK-OV-3 ovarian 99.1% | OVCAR-3 ovarian 115% | NCI/ADR-RES ovarian 105% | MDA-MB-435 melanoma 107% | MCF7 breast 96.5% | HCT-116 colon 106% | KM12 colon 113%

C=C=[CH][Sn]([c]1ccccc1)([c]1ccccc1)[c]1ccccc1
active: NCI-H23 lung -43.3% | NCI-H226 lung -40.4% | DU-145 prostate -91.1% | MDA-MB-231 breast -53.3% | SF-268 CNS -69% | M14 melanoma -66.1% | HCT-15 colon -48.6% | U251 CNS -75.6% | PC-3 prostate -50.5% | UACC-62 melanoma -62.3% | OVCAR-8 ovarian -30% | OVCAR-5 ovarian -60.3% | SK-OV-3 ovarian -57.1% | OVCAR-3 ovarian -94% | MDA-MB-435 melanoma -59.5% | MCF7 breast -52.5% | HCT-116 colon -97.4% | KM12 colon -84.8%
inactive: SNB-75 CNS 14.2%

CC(=O)O[C@H]1CC[C@H]2[C@@H]3CC[C@H]4CC=C(C)C[C@]4(C)[C@H]3CC[C@]12C
inactive: NCI-H23 lung 104% | NCI-H226 lung 103% | DU-145 prostate 106% | MDA-MB-231 breast 109% | SF-268 CNS 100% | M14 melanoma 101% | HCT-15 colon 98.6% | SNB-75 CNS 110% | U251 CNS 110% | PC-3 prostate 99.3% | UACC-62 melanoma 98.5% | OVCAR-8 ovarian 102% | OVCAR-5 ovarian 92.1% | SK-OV-3 ovarian 102% | OVCAR-3 ovarian 102% | NCI/ADR-RES ovarian 109% | MDA-MB-435 melanoma 106% | MCF7 breast 100% | HCT-116 colon 103% | KM12 colon 103%

CCOc1cc(/C=N\Nc2nnc(C)n2N)c(C)cc1N(CCCl)CCCl
inactive: NCI-H226 lung 26.6% | DU-145 prostate 27.8% | MDA-MB-231 breast 38.2% | SF-268 CNS 28.2% | M14 melanoma 13.8% | HCT-15 colon 25.5% | SNB-75 CNS 24.1% | U251 CNS 14.4% | OVCAR-8 ovarian 19.5% | OVCAR-5 ovarian 52.6% | SK-OV-3 ovarian 40.1% | NCI/ADR-RES ovarian 10.7% | HCT-116 colon 12% | KM12 colon 13.8%
active: NCI-H23 lung -20.2% | PC-3 prostate 7.23% | UACC-62 melanoma -1.59% | OVCAR-3 ovarian 4.15% | MDA-MB-435 melanoma 7.67% | MCF7 breast 9.29%

OC1(c2ccccc2F)c2ccccc2C2=NCCN21 (stereo not given)
inactive: NCI-H23 lung 86.7% | NCI-H226 lung 84.8% | DU-145 prostate 113% | MDA-MB-231 breast 109% | SF-268 CNS 116% | M14 melanoma 107% | HCT-15 colon 108% | SNB-75 CNS 104% | U251 CNS 104% | PC-3 prostate 95.6% | UACC-62 melanoma 96% | OVCAR-8 ovarian 104% | OVCAR-5 ovarian 98.6% | SK-OV-3 ovarian 105% | OVCAR-3 ovarian 87.9% | NCI/ADR-RES ovarian 86.6% | MDA-MB-435 melanoma 110% | MCF7 breast 103% | HCT-116 colon 93.3% | KM12 colon 105%

C/C(=C\C(=O)O[C@H]1[C@@H]2[C@H](C)CC[C@H]2[C@]2(C)O[C@@]1(C1CCCCC1)C[C@H]2OC(=O)CO)c1ccccc1
inactive: NCI-H23 lung 50.8% | NCI-H226 lung 41.1% | DU-145 prostate 66.1% | MDA-MB-231 breast 55.5% | SF-268 CNS 26% | M14 melanoma 47.4% | HCT-15 colon 18.7% | SNB-75 CNS 68.3% | U251 CNS 24.2% | PC-3 prostate 17.9% | UACC-62 melanoma 63.2% | OVCAR-8 ovarian 19% | OVCAR-5 ovarian 82.9% | SK-OV-3 ovarian 59.7% | OVCAR-3 ovarian 44.4% | MDA-MB-435 melanoma 61.7% | KM12 colon 38.2%
active: NCI/ADR-RES ovarian 7.73% | MCF7 breast 3.04% | HCT-116 colon 7.81%

O=C(Nc1ccc(S(=O)(=O)F)cc1)Oc1ccccc1
inactive: NCI-H23 lung 97.8% | NCI-H226 lung 99.5% | DU-145 prostate 103% | MDA-MB-231 breast 104% | SF-268 CNS 102% | M14 melanoma 110% | HCT-15 colon 104% | SNB-75 CNS 85.5% | U251 CNS 96.8% | PC-3 prostate 93.4% | UACC-62 melanoma 97.5% | OVCAR-8 ovarian 101% | OVCAR-5 ovarian 102% | SK-OV-3 ovarian 102% | OVCAR-3 ovarian 105% | NCI/ADR-RES ovarian 103% | MDA-MB-435 melanoma 99.9% | MCF7 breast 91.6% | HCT-116 colon 116% | KM12 colon 102%

COP(=S)(OC)Oc1ccc(SC)c(C)c1
inactive: NCI-H23 lung 97.7% | NCI-H226 lung 85.6% | DU-145 prostate 111% | MDA-MB-231 breast 113% | SF-268 CNS 110% | M14 melanoma 101% | HCT-15 colon 105% | SNB-75 CNS 89.6% | U251 CNS 100% | PC-3 prostate 85.9% | UACC-62 melanoma 95.5% | OVCAR-5 ovarian 93.2% | SK-OV-3 ovarian 100% | OVCAR-3 ovarian 104% | NCI/ADR-RES ovarian 100% | MDA-MB-435 melanoma 100% | MCF7 breast 113% | HCT-116 colon 103% | KM12 colon 105%

O=C(O)C1[O][Sb][O]C1C(=O)O (stereo not given)
inactive: NCI-H23 lung 110% | NCI-H226 lung 93.9% | DU-145 prostate 91.4% | MDA-MB-231 breast 128% | SF-268 CNS 93% | M14 melanoma 94.5% | HCT-15 colon 88.5% | SNB-75 CNS 94.8% | U251 CNS 102% | PC-3 prostate 102% | UACC-62 melanoma 110% | OVCAR-8 ovarian 101% | OVCAR-5 ovarian 120% | SK-OV-3 ovarian 102% | OVCAR-3 ovarian 95.4% | NCI/ADR-RES ovarian 103% | MDA-MB-435 melanoma 105% | MCF7 breast 92% | HCT-116 colon 103% | KM12 colon 99.5%

CCOc1cc(C=C(C#N)C#N)cc(Br)c1O
inactive: NCI-H23 lung 99% | NCI-H226 lung 106% | DU-145 prostate 103% | MDA-MB-231 breast 109% | SF-268 CNS 95.6% | M14 melanoma 98% | HCT-15 colon 102% | SNB-75 CNS 83.5% | U251 CNS 96.5% | PC-3 prostate 98.4% | UACC-62 melanoma 105% | OVCAR-8 ovarian 102% | OVCAR-5 ovarian 108% | SK-OV-3 ovarian 116% | OVCAR-3 ovarian 98.8% | NCI/ADR-RES ovarian 104% | MDA-MB-435 melanoma 101% | MCF7 breast 96% | HCT-116 colon 99.2% | KM12 colon 103%

Source: PubChem BioAssay (NCI)
